Test results: ChEMBL document CHEMBL3433997, “St. Jude Leishmania screening dataset” (2016)

Tests used:
Format in all cases: functional
[1] = biological target: Solute carrier family 2, facilitated glucose transporter member 1 (Homo sapiens) (UniProt P11166); test: ST_JUDE_LEISH: Cytotoxicity at 2uM final concentration against transgenic Leishmania Mexicana promastigotes LmGLUT1 that are glucose transport deficient and complemented with the human glucose transporter GLUT1. Activity is measured by DNA content using SYBR green in vitro
Chain of Solute carrier family 2, facilitated glucose transporter member 1 (Homo sapiens) (P11166 whole entry): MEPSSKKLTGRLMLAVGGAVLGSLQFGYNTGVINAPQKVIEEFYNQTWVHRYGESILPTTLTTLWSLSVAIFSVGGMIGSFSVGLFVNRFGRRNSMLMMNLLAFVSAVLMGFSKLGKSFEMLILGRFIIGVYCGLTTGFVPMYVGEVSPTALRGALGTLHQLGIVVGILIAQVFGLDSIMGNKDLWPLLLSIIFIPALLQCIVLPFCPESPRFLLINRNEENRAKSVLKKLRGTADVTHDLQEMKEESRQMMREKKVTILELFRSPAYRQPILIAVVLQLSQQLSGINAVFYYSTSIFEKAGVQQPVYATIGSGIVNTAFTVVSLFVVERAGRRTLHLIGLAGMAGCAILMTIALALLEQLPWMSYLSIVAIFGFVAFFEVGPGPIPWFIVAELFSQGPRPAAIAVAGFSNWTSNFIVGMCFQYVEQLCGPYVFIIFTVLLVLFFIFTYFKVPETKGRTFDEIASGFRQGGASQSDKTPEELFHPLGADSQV

[2] = biological target: Hexose transporter 1 (Plasmodium falciparum) (UniProt O97467); test: ST_JUDE_LEISH: Cytotoxicity at 2uM final concentration against transgenic Leishmania Mexicana promastigotes LmPfHT that are glucose transport deficient and complemented with the Plasmodium falciparum hexose transporter. Activity is measured by DNA content using SYBR green in vitro
[3] = biological target: Glucose transporter (Leishmania mexicana) (UniProt O61059); test: ST_JUDE_LEISH: Cytotoxicity at 2uM final concentration against transgenic Leishmania Mexicana promastigotes LmGT2 that are glucose transport deficient and complemented with the L. Mexicana glucose transporter 2. Activity is measured by DNA content using SYBR green in vitro

Structure (SMILES) | inhibition [1] [%] | inhibition [2] [%] | inhibition [3] [%]
c1cc(CNCCc2ccncc2)cc(-c2ccc(-c3nc4ccccc4[nH]3)s2)c1 | 0.32 | -0.86 | -0.99
Cn1cccc1C(=O)C(=O)Nc1cccc(-c2ccc(-c3nc4cc(C(F)(F)F)ccc4[nH]3)cc2)c1 | 4 | 2.42 | -0.4
CN(C)CCN(C)Cc1ccc(-c2cccc(NC(=O)c3ccc(Cl)cc3)c2)cc1 | 4.75 | 2.96 | 1.03
CCCCc1ccc(Cc2cnc3nc(N)nc(N)c3c2C)cc1 | 11.6 | 23 | 15.6
CCCC[C@H](NC(=O)OC(C)(C)C)C(=O)Nc1ccc(Cc2ccc(NC(=O)[C@H](CCCC)NC(=O)OC(C)(C)C)cc2)cc1 | 4.27 | 4.02 | 4.58
COc1cc(-c2ccccc2)ccc1C(=O)Nc1ccc2c(c1)N(C)CCC2 | 4.93 | 2.53 | 3.05
N=C(N)NN=Cc1cc([N+](=O)[O-])ccc1Sc1ccccc1CO | 1.08 | 1.61 | 0.68
COc1ccc([N+](=O)[O-])cc1N(Cc1ccccc1-c1ccccc1)S(=O)(=O)c1ccc(C(F)(F)F)cc1 | 3.87 | 5.68 | 2.13
Cc1cccc2nc(-c3ccc(-c4cccc(CN5CCC(CO)CC5)c4)s3)[nH]c12 | 1.48 | 0.4 | 1.75
CCN(C(=O)NC)C1c2cc(C#N)ccc2OC(C)(C)C1O (stereo unspecified) | 2.85 | 1.33 | 1.87
CO/C(=C\C=C\c1cc2cc(Cl)c(Cl)cc2[nH]1)C(=O)NCCCN(C)CCN(C)c1ccccc1 | 4.46 | 3 | 1.47
Cc1ccccc1C1CCN(C2CCC(NC(=O)C3=Cc4ccccc4OC3)CC2)CC1 (stereo unspecified) | 5.24 | 4.94 | 4.67
O=C(Nc1ccc(-c2nc3ccccc3[nH]2)cc1)c1cccc([N+](=O)[O-])c1 | 1.01 | -1.86 | -1.09
Cc1nnsc1C(=O)Nc1ccc(-c2cccc(-c3nc4cccc(C)c4[nH]3)c2)cc1 | 3.57 | 2.94 | 5.18
Cc1cccc2nc(-c3ccc(-c4cccc(CN5CCN(CC6CCCN(C)C6)CC5)c4)s3)[nH]c12 (stereo unspecified) | 7.18 | -3.27 | 0.69
O=C(NCCCCN1CCC(c2ccc([N+](=O)[O-])cc2)CC1)c1ccc(NC(=O)c2ccc(Cl)cc2)cc1 | 4.18 | 1.35 | 4.06

Structure (SMILES) | inhibition [1] [%] | inhibition [2] [%] | inhibition [3] [%]
COc1ccc(C(=O)CCC(=O)N(Cc2ccc(-c3ccc(CNCCc4ccccc4)cn3)cc2)C(C)CN(C)C)cc1F (stereo unspecified) | 2.12 | 1.14 | 0.82
Cc1cc2c(NC(=O)NC3CCN(CCc4ccccc4Cl)CC3)cccc2cn1 | 2.51 | 1.74 | 1.68
O=C(Nc1cc(=O)[nH]c2nc(-c3ccccc3)nn12)C1CCCCC1 | 2.3 | 2.44 | 3.26
Cc1nc(-c2ccccc2)nc(N2CCN(C(=O)c3ccco3)CC2)c1Cc1ccccc1F | 7.73 | 9.03 | 7.76
NCCNc1ccc([N+](=O)[O-])cc1C(=O)Nc1cccc(Cl)c1 | 2.71 | 4.41 | 2.22
CCN(CC)CCCNc1ncc2c(-c3ccc(NC(=O)Nc4cc(C(F)(F)F)ccc4F)c(F)c3)nn(C)c2n1 | -0.37 | -0.41 | -1.03
Cc1ccc2c(c1[N+](=O)[O-])N=NCC2Oc1ccccc1 (stereo unspecified) | 10.8 | 9.1 | 10.6
COCCn1c(-c2cccc(Cl)c2)nn(-c2ccc([N+](=O)[O-])cc2C#N)c1=S | 3.84 | -0.81 | 3.5
COc1ccc(/C=C/C(=O)N2CCc3cc4nccc(N5CCN6CCC[C@H]6C5)c4cc32)cc1 | 3.43 | 4.78 | 4.53
CN(C)CCCN1CCN(C(=O)c2cccc(-c3noc(C(F)(F)F)n3)c2)CC1 | 2.61 | 3.52 | 3.7
O=c1[nH]c2c(cc1CNC1CCCCC1)c(-c1ccc(F)cc1)nn2-c1ccccc1 | -1.4 | -1.47 | 0.4
COc1ccc(-c2ccc(CNCc3ccccc3)cc2)cc1S(=O)(=O)NCCN1CCCC1 | 4.97 | 1.92 | -1.36
CC1(C)CN(CCC2CCC(NC(=O)/C=C/c3ccc(F)cc3F)CC2)Cc2ccc(C#N)cc21 (stereo unspecified) | 2.36 | 1.97 | -1.19
O=C(NC(Cc1ccccc1)C(=O)O)c1cc(=O)c2ccccc2o1 (stereo unspecified) | 0.32 | 1.17 | 0.99
CC1(C)Cc2c([nH]c3ccccc23)C(CCCCCCCCC2=NC(C)(C)Cc3c2[nH]c2ccccc32)=N1 | 8.46 | 6.32 | 0.21
N#Cc1ccc2[nH]cc(CN3CCC4(CC3)CN(CCNCc3ccccc3)C(=O)CO4)c2c1 | 2.13 | -0.73 | 5.02
